Bioassay records from PubChem BioAssay.
Shown are actives, neighbours in structure and some others; about 2.9% of the full set was active somewhere.
GDH-TPI counter-1 = GDH-TPI coupled enzyme inhibition counter-screen. GDH-TPI coupled enzyme counterscreen, NADH absorbance. inhibition, % at 4.8 µM. 1.2% of 360,000 active. AID 588335; in the data active = inhibition above about 30%
Mtb hypoxia inh = reduces hypoxia-regulated biosensor signal in M. tuberculosis; fluorescence inhibition, % (test concentration not listed); 0.1% of 300,000 active; AID 1159583; M. tuberculosis hypoxia-regulated fluorescent reporter, fluorescence; in the data active = fluorescence inhibition mostly above about 23%, no sharp cut-off; inactive = mostly below about 17%
FBA Mtb inh = Mtb fructose-bisphosphate aldolase inhibition; 2.3% of 360,000 active; inhibition, % at 1 µM; P9WQA3; purified M. tuberculosis FBA, fluorescence read-out
Target sequence (P9WQA3 whole entry, looked up): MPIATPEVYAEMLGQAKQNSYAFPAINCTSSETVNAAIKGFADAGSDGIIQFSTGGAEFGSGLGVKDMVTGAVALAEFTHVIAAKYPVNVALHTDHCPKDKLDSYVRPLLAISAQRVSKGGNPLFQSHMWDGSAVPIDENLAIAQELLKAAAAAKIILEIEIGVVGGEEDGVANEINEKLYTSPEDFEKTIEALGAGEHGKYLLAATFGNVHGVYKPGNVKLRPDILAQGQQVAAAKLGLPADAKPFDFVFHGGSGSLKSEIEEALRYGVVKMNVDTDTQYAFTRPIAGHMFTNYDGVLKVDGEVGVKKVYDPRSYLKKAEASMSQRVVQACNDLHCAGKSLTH
FadD28 binding = blocks FadD28 binding to the bisubstrate probe; inhibition, % at 12.5 µM; fluorescence polarization; 0.22% of 360,000 active; in the data active = inhibition above about 8.5%, passing the limit was not always enough
Mtb BioA inh = blocks M. tuberculosis BioA enzyme activity; inhibition, % at 9.99 µM; AID 602481; purified M. tuberculosis BioA enzyme, plate reader; 0.096% of 360,000 active; in the data active = inhibition above about 40%
Mtb FBA inh conf = Mtb FBA inhibition, confirmed. AID 651616. purified M. tuberculosis FBA, fluorescence read-out. 78% of 5,600 active. inhibition, % at 1 µM. shares compounds with FBA Mtb inh
GDH-TPI counter-2 = GDH-TPI inhibition counter-screen for FBA inhibitors; shares compounds with FBA Mtb inh; GDH-TPI coupled enzyme counterscreen, fluorescence; 81% of 5,600 active; inhibition, % at 1 µM; in the data active = inhibition above about 10%
GDH-TPI dose = GDH-TPI dose response counter-screen for Mtb FBA; shares compounds with FBA Mtb inh; GDH-TPI coupled enzyme assay, fluorescence, artifact counterscreen; IC50, µM; 79% of 170 active; call rule not given here
Of the large screens only hits and unclear results are named; the others gave an inactive call (follow-up assays come after a bar, where shown). Cut-off read from the data, not from the text of the source, unless noted: active = inhibition above about 27%; inactive = the rest.

COCCNC(=O)C1(C)Cc2c(-c3ccc(N(C)C)cc3)ccnc2O1 (stereo not given)	FBA Mtb inh 31.6 (no result: Mtb hypoxia inh) | Mtb FBA inh conf 128.2 | GDH-TPI counter-2 103.6
Cc1cccc(NC(=S)Nc2cccc3ccccc23)c1	FBA Mtb inh 46.5 | Mtb FBA inh conf 143.4 | GDH-TPI counter-2 111.7
Fc1ccc(NC(=S)Nc2cccc3ccccc23)cc1F	FBA Mtb inh 48.6 | Mtb FBA inh conf inactive | GDH-TPI counter-2 16.5
CCOc1ccc(C(C#N)N2CCOCC2)cc1OC (stereo not given)	none
COc1ccc(-c2cn3cccnc3n2)cc1NC(=O)CC(C)C	none
C[C@H](CO)N1C[C@H](C)[C@H](CN(C)S(=O)(=O)c2ccccc2)Oc2ccc(NC(=O)CCC(F)(F)F)cc2C1=O	none (no result: GDH-TPI counter-1, Mtb hypoxia inh, FBA Mtb inh, FadD28 binding)
CC1=C(C)C(=O)N(C(C)CCc2ccccc2)C1=O (stereo not given)	FBA Mtb inh 40 | Mtb FBA inh conf 89 | GDH-TPI counter-2 75
Cc1cc(C)cc(NC(=S)Nc2cccc3ccccc23)c1	FBA Mtb inh 41.8 | Mtb FBA inh conf 147.0 | GDH-TPI counter-2 129.5
O=C(C[C@H]1C[C@@H]2c3cc(NC(=O)C4CCC4)ccc3O[C@@H]2[C@H](CO)O1)NCCc1ccccc1	none (no result: GDH-TPI counter-1, Mtb hypoxia inh, FBA Mtb inh, FadD28 binding)
N#Cc1ccc(Sc2nc3ccccc3[nH]2)cc1C#N	none
Cc1ccc2[nH]cc(C(=O)NCc3cccs3)c(=O)c2c1	none
CCN1c2ccccc2-c2nc3ccccc3n2C1c1cccnc1 (stereo not given)	FBA Mtb inh 68.1 (no result: Mtb BioA inh) | Mtb FBA inh conf 96.5 | GDH-TPI counter-2 83.7
COc1cccc(-c2nn(-c3ccc(F)cc3)cc2C(=O)NCC2CCCO2)c1 (stereo not given)	FBA Mtb inh 47.2 | Mtb FBA inh conf active | GDH-TPI counter-2 active
O=c1cc(CN2CCCC2)c2c(ccc3ccccc32)o1	none (no result: GDH-TPI counter-1, Mtb hypoxia inh)
O=C(Nc1cccc(-c2cn3ccccc3n2)c1)c1ccccc1	none (no result: Mtb BioA inh)
O=c1cc(CN2CC=C(c3ccccc3)CC2)c2c(ccc3ccccc32)o1	FBA Mtb inh 94 (no result: Mtb BioA inh) | Mtb FBA inh conf 114 | GDH-TPI counter-2 100
Cc1ccc(-c2nc3ccccc3nc2NN)cc1	FBA Mtb inh 31 (no result: Mtb hypoxia inh) | Mtb FBA inh conf inactive | GDH-TPI counter-2 inactive | GDH-TPI dose inactive
COc1cccc2c(=O)c(C(=O)NCCc3ccccc3)c[nH]c12	FBA Mtb inh 48.5 | Mtb FBA inh conf 63.4 | GDH-TPI counter-2 45.1
CCNC(=O)/C(C#N)=C/c1c(N2CC(C)OC(C)C2)nc2ccccn2c1=O (stereo not given)	none (no result: Mtb hypoxia inh)
Cc1nc2ccc(C(=O)O)cc2c2c1CC(C)S2 (stereo not given)	FBA Mtb inh 61 (no result: Mtb hypoxia inh) | Mtb FBA inh conf 44 | GDH-TPI counter-2 30
CCN1c2ccccc2-c2nc3ccccc3n2C1c1ccccn1 (stereo not given)	FBA Mtb inh 50.8 | Mtb FBA inh conf active | GDH-TPI counter-2 active
Cc1ccc(S(=O)(=O)N(C)C)cc1NC(=S)Nc1cccc2ccccc12	FBA Mtb inh 33.8 (no result: Mtb hypoxia inh) | Mtb FBA inh conf active | GDH-TPI counter-2 194.2
CCOC(=O)c1cn(Cc2ccc(Cl)cc2Cl)c2cc(C)nn2c1=O	FBA Mtb inh 29 | Mtb FBA inh conf 72 | GDH-TPI counter-2 59
COc1cccc2c(=O)c(C(=O)NCc3cccs3)c[nH]c12	FBA Mtb inh 34.2 | Mtb FBA inh conf 32.3 | GDH-TPI counter-2 26.0
COc1ccc(C#Cc2ccc([C@H]3[C@@H](CO)N4CCCCN(Cc5ccncc5)C[C@H]34)cc2)cc1	none (no result: GDH-TPI counter-1, Mtb hypoxia inh, FBA Mtb inh, FadD28 binding)
C[C@H](CO)N1C[C@H](C)[C@H](CN(C)C(=O)NC2CCCCC2)Oc2ncc(C#CCN(C)C)cc2C1=O	none (no result: GDH-TPI counter-1, Mtb hypoxia inh, FBA Mtb inh, FadD28 binding)
Cn1ccc2c(-c3ccc(C(F)(F)F)cc3)cc3c(c21)C1CCC3C1 (stereo not given)	FBA Mtb inh 34.5 (no result: GDH-TPI counter-1, Mtb hypoxia inh) | Mtb FBA inh conf 56.0 | GDH-TPI counter-2 47.0
O=C(c1cccnc1)N1C[C@H]2[C@@H](c3ccccc31)[C@H](CO)N2CC1CCCCC1	none (no result: GDH-TPI counter-1, Mtb hypoxia inh, FBA Mtb inh, FadD28 binding)
Cc1c(OC(C)C(=O)O)ccc2c(-c3ccccc3)cc(=O)oc12 (stereo not given)	FBA Mtb inh 35 | Mtb FBA inh conf 55 | GDH-TPI counter-2 39
COC(=O)C1=C(c2ccc(OCc3ccccc3)cc2)CC2CCC1N2C(=O)NCc1cccc(C(F)(F)F)c1 (stereo not given)	none (no result: GDH-TPI counter-1, FBA Mtb inh, FadD28 binding, Mtb BioA inh)
